# In all, about 4,800 compounds went through this assay and about 420 (8.8%) showed an effect of 50% or more. Shown is part of a subset that was picked to be rich in strong results.
# System: Plasmodium falciparum
# Experiment: Confirmatory screen in NF54 nanoGlo assay, in single point, at 2uM, 72h
# Format: functional, Erythrocyte
# Conditions: timepoint 72 hour
row,SMILES,% Inhibition
1,Cc1nn(C)cc1-c1nn(-c2nc(C3CC3)cc(C(F)(F)F)n2)c(-c2cn(C)nc2C)c1C,16%
2,COc1cccc(CNC(C)(C)C)c1OCC(=O)NC(C)(C)C,-5%
3,COc1ccc(-c2nnc(COc3ccc(-c4ccccc4)cc3)s2)cc1,-7%
4,COc1ccc(N2CCN(c3nccn4nc(-c5ccc(OC)c(OC)c5)cc34)CC2)cc1,-10%
5,O=C(c1ccccn1)N1CC(n2cnnc2[C@@H]2CCCO2)C1,-8%
6,COC(=O)c1ncn2c1C(=O)N(Cc1ccccc1OC)[C@](C)(C(=O)NC1CCCCC1)C2,0%
7,CCc1nnc(NC(=O)C2CC2c2ccccc2)s1 (stereo not given),-3%
8,CC1CC(C(=O)Nc2[nH]c(=O)ncc2F)CC(C)(C)C1 (stereo not given),92%
9,Cc1cc(C)c2nc(C)cc(Nc3ccc(O)cc3)c2c1,87%
10,CC[C@H](C)NS(=O)(=O)c1cccc(N)c1,-4%
11,O=C(c1ccccc1)N1N=C(C(F)(F)F)C2CCCCCC21O (stereo not given),-11%
12,CCN1c2cc(C(=O)Nc3ccc(OC)cc3OC)ccc2C(=O)N2CCCC[C@H]21,8%
13,CC(C)c1cnc(NCCCC[C@H]2CCCO2)nc1,-2%
14,COc1cccc(CNCc2ccc3c(c2)OCO3)c1OCc1ccc(Cl)cc1Cl,-3%
15,CC(C)CCn1c(=O)c2sccc2n(CC(=O)N(C)c2ccccc2)c1=O,5%
16,O=C(Nc1sc2c(c1C(=O)O)CCC2)c1ccsc1,-3%
17,COc1cc(N2CCn3c(nc4cc(Cl)ccc43)C2)ccc1NC(=O)c1ccccc1OC,4%
18,COc1ccc(CNC(=O)c2cc(C(=O)c3ccc(F)cc3)c[nH]2)cc1,-11%
19,CCN(CC)[C@H](CNC(=O)C1=NN(C)C(=O)CC1)Cc1ccccc1,2%
20,CCOCCc1nc(-c2ccccn2)c(CCOCC)nc1-c1ccccn1,10%
21,COc1ccnc(NCc2ccc(N3CCOCC3)cc2)n1,-3%
22,O=c1cc2c(nn1Cc1ccccc1Cl)-c1ccccc1CC2,-8%

row,SMILES,% Inhibition
1,Cc1ccc(OCCNc2cc([C@H]3C[C@H](N)C3)nc(C3CC3)n2)cc1C,31%
2,Cc1cc(NC(=O)Cn2ncnc2-c2cccc(C#N)c2)n(C)n1,-1%
3,COc1ccc(NC(=O)[C@@H](C)C2CCOCC2)cc1,-6%
4,CC(C)C(NC(=O)COc1ccccc1)C(=O)NCC(c1ccccc1Cl)c1c[nH]c2ccccc12 (stereo not given),69%
5,CN1CCC(N2CCC(CN(Cc3ccncc3)Cc3c(F)cccc3Cl)CC2)CC1,23%
6,Oc1cc(-c2ccc(F)cc2)nn1-c1nc2ccccc2[nH]1,-9%
7,COc1cccc(N2C(=O)N[C@H](C)C2=O)c1,8%
8,CC(C(=O)Nc1cc(F)ccc1F)N1CCCC(c2nncn2C(C)C)C1 (stereo not given),-3%
9,COc1ccc2oc(-c3ccc(CNC(=O)c4ccccc4)cc3)nc2c1,-5%
10,Cc1cc(=O)n2ncc(C(=O)NCc3cc(F)cc(F)c3)c2[nH]1,-13%
11,COc1ccccc1C(=O)NC1=NN2C(=NC(c3ccc(Cl)cc3)=C[C@H]2c2ccc(Cl)cc2)N1,94%
12,COc1ccccc1CNC(=O)c1cnn2c(-c3ccc(Cl)cc3)ccnc12,-4%
13,CCCc1noc([C@H](C)OC(=O)c2cc[nH]n2)n1,-7%
14,c1ccc2c[n+](Cc3ccc4ccccc4n3)ccc2c1,50%
15,Cc1sc2nc(-c3ccccn3)nc(NCC(=O)N3CCC(O)CC3)c2c1-c1ccccc1,23%
16,CCOc1cc(=O)c(C(=O)N2CCC(C(N)=O)CC2)nn1-c1ccc(F)cc1,-6%
17,CCO[C@H]1C[C@H](NC(=O)Nc2ccc(F)c(C3CC3)c2)C1,2%
18,Cc1cc(C)cc(-c2cc3nc(C)cc(N4CCC(C(=O)Nc5ccc(C)c(Cl)c5)CC4)n3n2)c1,0%
19,C[C@H](N)c1ccc(Nc2ncc3cc(-c4ccncc4)ccc3n2)cc1,93%
20,C[C@]1(CCc2ccc(O)cc2)Nc2ccccc2-c2nc(=O)c(-c3ccc(F)cc3)nn21,8%
21,CCOc1cc(C)ccc1S(=O)(=O)NC(C)C,-3%
22,Clc1cccc(CNCCCNc2ccncc2)c1Cl,71%

row,SMILES,% Inhibition
1,COc1cccc(C(=O)N2CCCO[C@H](C(C)C)C2)c1,-9%
2,Cc1ccc(C(=O)N(Cc2cccc(F)c2)c2ccc(CC(=O)N[C@@H](C)c3ccccc3)cc2)cc1,81%
3,CCCOc1ccc(Nc2cc(C)nc3ccc(Cl)cc23)cc1,42%
4,COc1ccc([C@@H]2c3[nH]c4ccc(OC)cc4c3CCN2C(=O)NCc2ccc(F)cc2)cc1,14%
5,Cc1cc(C#N)cc(C)c1Oc1nc(Nc2ccc(C#N)cc2Br)nc(N)c1Br,-9%
6,Cc1cc2nc(C)c(=O)n(CCC(=O)NCCCN(C)C3CCCCC3)c2cc1C,0%
7,Cc1nn(C)cc1S(=O)(=O)N1CCC[C@@H]1CCc1ccccn1,-12%
8,Cc1noc2nc(C3CC3)cc(C(=O)N3CCC[C@H](C)CC3)c12,-11%
9,CCCCCNC(=O)NCc1ncoc1C,-1%
10,Cc1ccc(O)c(CNCC2(c3ccccc3Cl)CCOCC2)n1,99%
11,Cc1ccc(Cc2nc(N3CCCN(C(=O)CCc4ccccc4)CC3)c3cnn(-c4ccccc4)c3n2)cc1,1%
12,CC1(C)C2OCCCC2C1(N)C(=O)Nc1cn[nH]c1 (stereo not given),4%
13,CCC(C)NCC(O)Cn1c(-c2ccccc2)c(-c2ccccc2)c2cc(C)ccc21 (stereo not given),92%
14,CN1CCC(n2ncc3[nH]c(-c4ccc(C(F)(F)F)cc4)nc32)CC1,96%
15,COCCCn1c(NS(=O)(=O)c2ccc3ccccc3c2)c(S(=O)(=O)c2ccc(C)cc2)c2nc3ccccc3nc21,56%
16,Cc1ccc(/N=C(\N)C(Cl)(Cl)Cl)c(C)c1,-2%
17,COC(=O)c1ccccc1NC(=O)NCCn1nnc2cc(S(=O)(=O)N(C)C)ccc21,55%
18,CC[C@H]1C(=O)NCCN1C(=O)c1cc(C)n[nH]1,7%
19,COc1cccc(C(=O)C[n+]2cc(-c3ccc(Br)cc3)n(C)c2N)c1,-3%
20,CCOC(=O)c1cc(NC(=O)C(C)(C)NC(=O)OC(C)(C)C)c(F)cc1C,-2%
21,COCCCn1c(NS(=O)(=O)c2ccccc2)c(S(=O)(=O)c2ccc(C)cc2)c2nc3ccccc3nc21,61%
22,Cc1cc2ncn([C@@H](C)c3nc(-c4cnccn4)cs3)c2cc1C,0%

row,SMILES,% Inhibition
1,COc1ccc(-n2nc(C)c(Cc3ccc(Cl)cc3)c2O)cc1,0%
2,Cc1ccc(C)n1-c1ccc(Cl)c(C(=O)NC[C@H]2COCCO2)c1,-4%
3,O=C(NCCc1c(Cl)cccc1Cl)[C@@H]1CCCc2[nH]cnc21,-2%
4,CC[C@H]1CN2C=NC(N3CCN(C(=O)Nc4cc(F)cc(F)c4)CC3)=CC2=N1,35%
5,Cc1c(C(=O)NCCc2ccc(Cl)cc2)oc2ccc3c(c12)[C@@H](O)CC(C)(C)O3,4%
6,CC(C)N(C)CC1CCN(C(=O)c2cc(-c3ccccc3)c(N3CCOCC3)s2)CC1,-4%
7,O=C(NC1CC1)c1cn(CC2(O)CCN(Cc3ccccc3)CC2)nn1,0%
8,CCOc1cc(C(=O)Nc2ccc3nc4c(c(Nc5ccc(OC)c(OC)c5)c3c2)CCCC4)cc(OCC)c1OCC,96%
9,Oc1ccc(-c2ncc3n2CCCC3)cc1,4%
10,CC(CNc1ccccn1)N1CCOCC1C (stereo not given),-5%
11,CCN(C(=O)CN1C(=O)C(c2ccccc2)=NC12CCC(C)CC2)c1ccccc1 (stereo not given),-9%
12,Cc1cc(C(=O)NCc2ccncc2)no1,-11%
13,COc1nc(NC[C@H]2CCCN2C(C)C)ncc1F,66%
14,O=C(NC1CCN(Cc2ccccc2)CC1)c1cncc(O)c1,-10%
15,CN(c1ccc(Br)cc1)S(=O)(=O)c1ccc2c(c1)CCN2C(=O)C1CCC1,-7%
16,COc1ccc(CC2C(O)C(Cc3ccc(OC)cc3)C3CCC2N3C)cc1 (stereo not given),7%
17,CCC1(CC)CN(C(=O)c2ccn(C)c(=O)c2)c2ccccc21,2%
18,CC(C)C[C@H](N)C(=O)N1CC2CCCCC2C1 (stereo not given in full),-3%
19,CC1=CCN(C(=O)Nc2nccs2)CC1,7%
20,COc1ccc(CN(Cc2ccncc2)CC2CCN(C3CCN(C)CC3)CC2)c(F)c1,85%
21,CCC[N+]1(CC#C[C@@](O)(c2ccccc2)C2(C)CCCC2)CCCCC1,46%
22,O=S(=O)(Nc1ccc(F)cc1OCC1CC1)c1cn[nH]c1,-12%

row,SMILES,% Inhibition
1,COc1nc(-c2cccc(C(=O)N3C[C@@H]4CC[C@H](C3)C(=O)N4)c2)ncc1F,67%
2,CC1CC1NC(=O)C(NS(C)(=O)=O)C(C)(C)C (stereo not given),8%
3,CN(Cc1ccc(-c2ccccc2)cc1)c1cc([C@H]2C[C@@H](N)C2)nc(N)n1,49%
4,CC(=O)N[C@H]1[C@H](c2ccccc2)N(CCCc2ccccc2)CC[C@@]1(C)O,1%
5,Cc1ccc(Cn2cnc(NC(=O)CCn3c(=O)cc(C(F)F)c4cn(C)nc43)n2)cc1,-8%
6,CCc1n[nH]c(=O)c(C(=O)Nc2cnc3[nH]nc(C)c3c2)c1CC,-1%
7,COc1ccc(-c2[nH]ncc2C(=O)NCC2CCCCC2)cc1OC,2%
8,CC1CCN(C[C@@H](O)CNc2nnc(C(F)(F)F)s2)CC1,-10%
9,Nc1cc(Br)c(C(F)(F)F)cc1NC(=O)C(F)(F)F,-11%
10,N#Cc1ccc(C(=O)N[C@H]2CCCc3c2cnn3-c2ccccn2)cc1,2%
11,COCc1c(Br)c(C)nc(O)c1C#N,-8%
12,COc1ccc(CCc2n[nH]c(NC(=O)CCc3c[nH]c4ccccc34)n2)cc1OC,14%
13,O=C(Cc1ncc(C(F)(F)F)cc1Cl)c1ccc(Cl)cc1Cl,-6%
14,CC[C@@H](CO)NC(=O)Nc1cccc(C)c1,5%
15,COC(=O)c1ncn(CNC2(c3ccc(Cl)cc3)CCCC2)n1,6%
16,COc1ccccc1Cn1cnc2c1c(=O)n(C1CCCCC1)c(=O)n2-c1ccccc1Cl,83%
17,Cc1cnc(-n2cnnc2)c(-c2ccc(S(C)(=O)=O)cc2)c1,-3%
18,N[C@@H](CO)c1cccc(Br)c1,7%
19,O=c1[nH]c(=O)n(S(=O)(=O)c2ccccc2)cc1F,92%
20,Cc1nc(-c2ccc(N3CCC(NCCCn4ccnc4)CC3)cc2)cs1,12%
21,O=C(Nc1c(S(=O)(=O)c2ccccc2)c2nc3ccccc3nc2n1CCc1ccccc1)c1ccc(Cl)cc1,102%
22,Cc1nn(C)cc1NC(=O)N[C@H]1CCCC[C@@H]1O,-9%

# Reference: ChEMBL document CHEMBL4888484, “Replenishing the malaria drug discovery pipeline: Screening and hit evaluation of the MMV Hit Generation Library 1 (HGL1) against asexual blood stage Plasmodium falciparum ,using a nano luciferase reporter read-out” (2022)
